Consider 15 compounds from PubChem BioAssay AID995 (National Center for Advancing Translational Sciences (NCATS), 2007).

About 710 (0.99%) of roughly 72,000 compounds were called active. About 7% were inconclusive and are not listed. The call rests on the fitted dose curve; in most records, active means well fitted inhibition curve with a large enough effect; inconclusive means small, poorly fitted or top-dose-only effect; inactive means no such curve, though single readings can be large or run the other way. The entries come from a sample that favours actives as a whole. A call without a number means that no potency is given here.
Potency means the concentration at half of the fitted maximal effect.

The nature of this test: qHTS Assay for Inhibitors of the ERK Signaling Pathway using a Homogeneous Screening Assay. Further: nearly all actives have a fitted effect of over 55% in size. As to conditions: HEK293-V1b, vasopressin-stimulated pERK AlphaScreen; series mostly up to 57.5 µM. An excerpt: qHTS Assay for Inhibitors of the ERK Signaling Pathway using a Homogeneous Screening Assay
NIH Chemical Genomics Center [NCGC]
NIH Molecular Libraries Screening Centers Network [MLSCN]
Assay Submitter (PI): Dr. Wei Zheng, NCGC/NIH
The Ras/extracellular-signal-regulated kinase (ERK) mitogen activated protein (MAP) kinase signaling pathway (ERK1/2 cascade) plays is a key role in transmitting signals from the cell surface to the nucleus (Nishida and Gotoh 1993; Chang and Karin, 2001). The cascade is initiated by the small G-protein Ras, which recruits Raf […], where activation occurs. Alternatively, this pathway can be activated by elevating intracellular cAMP.
Activation of the ERK pathway is essential in increased cell division and cell survival. Sustained and constitutive activation of the ERK pathway, however, has been linked to uncontrolled cell proliferation, increased cell survival, and tumor progression. Thus, the ERK has been as an attractive target for cancer chemotherapy in the past few years (Sebolt-Leopold and Herrera, 2004). Given its physiological and pathological importance, assessment of ERK phosphorylation has been broadly performed in both basic research and drug discovery. Most assays for the measurement of ERK phosphorylation use the antibody-based detection methods, such as western blot and ELISA. These assays require multiple reagent additions with cell wash steps and are not suitable for high throughout screening.
The current cell-based ERK phosphorylation assay was performed using AlphaScreen platform. AlphaScreen is a two bead-based proximity-dependent chemical energy transfer luminescent assay platform. The assay reagents (ERK SureFire(TM) kit) were supplied from TGR BioSciences (Australia). In the presence of specific antibodies, phosphorylated ERK will bring "donor" and "acceptor" beads to a proximity range (<200 nm), and subsequently lead a chemical luminescent reaction upon exciting donor beads with 680 nm laser. To exclude the assay-related false positives, we used a biotinylated rabbit IgG to perform counter-screen. The biotinylated antibody mimics the phosphorylated ERK1/2 for bringing streptavidin coated beads and protein-A coated beads to a proximity range for the AlphaScreen detection.
NCGC Assay Protocol Summary:
HEK293 cells stably expressing type-1 vasopressin receptor (V1b) were maintained in DMEM medium (Invitrogen, Carlsbad, CA) at 37C under a humidified atmosphere containing 5% CO2 and 95% air. The medium contained 10% FBS, 2 mM L-glutamine, non-essential amino acid, pyruvate and 50 U/ml penicillin and 50 ug/ml streptomycin (Invitrogen). The aliquots of frozen cells were stored at -135C and used for the compound screening. All compounds were screened as titrations from 0.6 nM to 46 uM final concentration. Vasopressin was used to stimulate the ERK phosphorylation pathway. The ERK phosphorylation in cells was determined using an AlphaScreen assay kit provided by PerkinElmer. Data were normalized to the controls for basal activity (DMSO only) and 100% activation (25 nM vasopressin). AC50 values were determined from concentration-response data modeled with the standard Hill equation.
(1) Seed 4 ul/well of resuspended frozen HEK293 cells containing 2000 cells in white 1536-well plates for overnight with 1% FBS at 37C under a humidified atmosphere containing 5% CO2 and 95% air.
(2) Add 23 nL compounds in DMSO solution. The final titration was 0.6 nM to 46 uM.
(3) Incubate at 37C for 30 min.
(4) Dispense 0.5uL vasopressin (25 nM in final)
(5) Incubate at 37C for 5 min.
(6) Dispense 0.5uL of 1:2 diluted 5x lysis buffer.
(7) Incubate at 37C for 10 min.
(8) Dispense 1.5uL of mixture of activation buffer and reaction buffer with AlphaScreen beads (streptavidin donor beads and protein-A acceptor beads, 10 ng/well for each).
(9) Incubate at room temperature for 5 hr.
(10) Detect the assay plate in an EnVision plate reader (PerkinElmer) using the AlphaScreen detection mode.
[…]
For `CC(C)(Cc1c[nH]c2ccc(Cl)cc12)NCCOc1ccccc1OCC1CC1`, the Potency was 39.8 µM (active).

As for `O=[N+]([O-])c1ccc(Cl)c(Cl)c1`, the Potency result was “inactive”.

For `CN1[C@@H]2CC[C@H]1CC(OC(=O)c1cc(Cl)cc(Cl)c1)C2` (stereo not given in full), the Potency result was “inactive”.

Take `C[C@H](CCC(=O)O)[C@H]1CC[C@@H]2[C@H]3CC[C@H]4C[C@H](O)CC[C@@]4(C)[C@@H]3CC[C@@]21C`: the activity, negative = inhibition was -8.67% [at 11.5 µM] (inactive).

`CNCC[C@H](Oc1ccc(C(F)(F)F)cc1)c1ccccc1`: the Potency result was “inactive”.

As for `Clc1cccc(Cl)c1Cl`, the Potency entry was “inactive”.

`BrC1C(Br)C(Br)C(Br)C(Br)C1Br` (stereo not given): the Potency result was “inactive”.

Regarding `C[C@]12CC[C@H](O)CC1=CC[C@@H]1[C@H]2CC[C@]2(C)C(=O)CC[C@H]12`, the Potency entry is “inactive”.

Turning to `CN1[C@@H]2CC[C@H]1CC(NC(=O)c1nn(C)c3ccccc13)C2` (stereo not given in full), the Potency entry was “inactive”.

With `COC1CC(OC2CC[C@@]3(C=O)C4CC[C@]5(C)C(C6=CC(=O)OC6)CC[C@@]5(O)C4CC[C@]3(O)C2)OC(C)C1O` (stereo not given in full), the Potency result is “inactive”.

With `C[N+]1(C)C2CC(OC(=O)C(CO)c3ccccc3)CC1[C@@H]1O[C@H]21` (stereo not given in full), the Potency entry is “inactive”.

As to `N#Cc1c(Cl)c(Cl)c(Cl)c(C#N)c1Cl`, the Potency is 2 µM (active).

On to `CC(C)C(N)C(=O)OCCOCn1cnc2c(=O)[nH]c(N)nc21` (stereo not given), for which the Potency entry is “inactive”.

As to `CSC1=NP(=S)(SC)N(C)c2nc3n(c21)CCC3` (stereo not given), the Potency was 15.8 µM (active).

Take `CNC(C)[C@@H](O)c1ccccc1` (stereo not given in full): the Potency result is “inactive”.
